Screening data deposited in PubChem BioAssay by National Center for Advancing Translational Sciences (NCATS).
Only some compounds are listed: those with a hit (about 11% of all), similar ones and a draw of the others.
PI5P4Ka inh = inhibitors of human PI5P4K alpha; P48426; PI5P4Kalpha enzyme, ADP-Glo luminescence, 60 min; stronger effect = lower value; max response, %; 330,000 compounds, 1.2% hits; AID 652105; active = max response of -50% or lower; inconclusive = between -30% and -50%; inactive = -30% or higher; note: value at the top dose of about 77 µM; % is set by controls: 0 for no effect and ±100 for the full control effect
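Enzyme plus substrate dispensed, test compounds pinned in, then ATP (5 microM final) added. After 60 min at RT, ADP-Glo reagent 1 for 45 min and reagent 2 for 30 min preceded luminescence imaging.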
HP1b chromo inh = HP1-beta chromodomain-methylated histone interaction inhibition | P83916 | 390,000 compounds, 0.56% hits | AlphaScreen HP1-beta / biotin-H3K9me3 peptide binding | Potency, µM (titrated, usually from 114 µM), without a hit: at the highest dose activity change, negative = inhibition, most hits filed as inhibitors; note: potency is the fitted concentration of half-maximal effect; nearly all actives have a fitted effect of over 70% in size
Target sequence (P83916 whole entry, looked up): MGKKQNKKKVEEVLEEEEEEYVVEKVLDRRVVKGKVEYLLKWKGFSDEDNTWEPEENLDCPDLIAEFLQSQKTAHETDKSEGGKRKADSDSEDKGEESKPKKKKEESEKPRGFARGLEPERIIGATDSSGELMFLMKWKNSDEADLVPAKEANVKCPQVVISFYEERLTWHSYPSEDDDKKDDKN
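HP1-beta protein (50 nM final) preincubated 30 min at room temperature with biotinylated H3(1-18)K9me3 peptide (50 nM) in PBS pH 7.4, 0.01% Tween-20, then compound added for 30 min. AlphaScreen streptavidin donor/nickel chelate acceptor beads (10 ug/mL final), 30 min dark, luminescence read.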
JMJD2A Tudor = blocks the human JMJD2A Tudor domain. O75164. AlphaScreen JMJD2A-Tudor / H3K4me3 peptide binding. 390,000 compounds, 4.4% hits. Potency, µM (top dose mostly 114 µM), inactives show at the highest dose activity change, negative = inhibition, hits mostly inhibitors; note: potency is the fitted concentration of half-maximal effect; % is set by controls: 0 for no effect and ±100 for the full control effect; nearly all actives have a fitted effect of over 50% in size
L3MBTL1 block = L3MBTL1 (human) inhibition | Q9Y468 | AlphaScreen L3MBTL1–H3K9me1 peptide binding | Potency, µM (highest dose often 57.1 µM), without a hit: top-dose activity, negative = inhibition, actives largely listed as inhibitors | 230,000 compounds, 0.66% hits | AID 485360; note: potency is the fitted concentration of half-maximal effect; % is set by controls: 0 for no effect and ±100 for the full control effect; nearly all actives have a fitted effect of over 60% in size
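First, the protein-peptide complex forms for 30 min at room temperature (L3MBTL1 50 nM, biotinylated H3K9me1 peptide 75 nM). Next, compounds are pin-transferred and incubated 30 min. Finally, AlphaScreen beads are added and read after 30 min.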
BAZ2B block = BAZ2B (human) inhibition. Q9UIF8. AlphaScreen BAZ2B-H3K14Ac peptide displacement. Potency, µM (doses to about 114 µM), for the others: top-dose activity change, negative = inhibition, usual class: inhibitors. 360,000 compounds, 4.4% hits. AID 504333; note: potency is the fitted concentration of half-maximal effect; % is set by controls: 0 for no effect and ±100 for the full control effect; nearly all actives have a fitted effect of over 60% in size
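Protein-peptide AlphaScreen: BAZ2B 50 nM, b-H3K14Ac 50 nM, 1x PBS pH 7.4 + 0.01% Tween-20. Preincubation 30 min RT; cpd 30 min RT (top 110 uM); beads 20 min RT, light-protected.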
G9a inh = inhibitors of human histone lysine methyltransferase G9a; G9a H3K9 monomethylation, AlphaScreen, 2 h; Potency, µM (top dose mostly 102 µM), for the others: at the top dose activity, negative = inhibition, actives largely listed as inhibitors; Q96KQ7; 350,000 compounds, 8.8% hits; note: potency is the fitted concentration of half-maximal effect; % is set by controls: 0 for no effect and ±100 for the full control effect; nearly all actives have a fitted effect of over 75% in size
Target sequence (Q96KQ7 913-1193 limits assumed): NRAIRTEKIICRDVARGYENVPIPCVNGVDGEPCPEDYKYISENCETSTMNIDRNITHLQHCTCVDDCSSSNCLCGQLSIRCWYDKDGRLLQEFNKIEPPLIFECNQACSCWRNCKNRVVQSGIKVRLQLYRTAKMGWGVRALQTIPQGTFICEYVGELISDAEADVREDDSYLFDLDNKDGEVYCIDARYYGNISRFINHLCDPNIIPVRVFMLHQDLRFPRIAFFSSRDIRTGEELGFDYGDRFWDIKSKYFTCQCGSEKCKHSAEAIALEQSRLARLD
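G9a (20 nM) preincubated 15 min RT with compounds, then 500 nM biotinylated H3K9 peptide and 20 uM SAM added; 2 h RT reaction. Monomethyl-H3K9 product detected by AlphaScreen with anti-H3K9me1 antibody, streptavidin donor and anti-rabbit IgG acceptor beads.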
Numbers without * were called inactive; [ ] = remark or other dose. Unless noted, calls come from the whole dose curve; as a rule, active = well fitted inhibition curve with a large enough effect; inconclusive = small, poorly fitted or top-dose-only effect; inactive = no such curve, though single readings can be large or run the other way.

How did CC1(C)OC(=O)C2(Cc3ccc(Cl)cc3N3CCCC32)C(=O)O1 (centres undefined) do in these assays?
HP1b chromo inh: 28%[57 µM]; JMJD2A Tudor: -8%[57.1 µM]

What do the screens show for `CC(C)(C)OC(=O)N1CCC(N2CCN(Cc3ccccc3)C(=O)C2=O)CC1`?
HP1b chromo inh: 42%; JMJD2A Tudor: -4%; BAZ2B block: 1%; G9a inh: 28%[59 µM]

What do the screens show for `COc1ccc(-c2sc(Nc3ccc(F)c(F)c3F)nc2CCC(=O)NN)cc1`?
PI5P4Ka inh: 14; HP1b chromo inh: -23%; JMJD2A Tudor: 56µM*; BAZ2B block: -35%; G9a inh: -48%

Results for O=C(C1=C(O)C(=O)N(Cc2ccco2)C1c1cccc(Cl)c1)c1ccco1 (centres undefined) ?
PI5P4Ka inh: 1; HP1b chromo inh: 25%; JMJD2A Tudor: -21%; BAZ2B block: 5%; G9a inh: 54%

Results for COc1cccc(/C=N/NC(=O)c2c(C)nc3ccc(Br)cn23)c1O ?
PI5P4Ka inh: 4; HP1b chromo inh: 2%; JMJD2A Tudor: 35µM*; BAZ2B block: 7.9µM*; G9a inh: -9%

What do the screens show for `C=C1CCN(C(C(=O)O)C(C)C)S(=O)(=O)c2ccccc21` (centres undefined)?
HP1b chromo inh: 9%; JMJD2A Tudor: -15%

Results for Cc1nn2c(=O)cc(COC(=O)c3ccccc3NC(=O)C(C)Oc3ccccc3)nc2s1 (centres undefined) ?
HP1b chromo inh: 40%; JMJD2A Tudor: 6%; BAZ2B block: -8%; G9a inh: inconclusive

Results for CC(C)CN(CC(C)C)C(=O)CC(=O)NC(=O)c1ccc(Cl)cc1 ?
PI5P4Ka inh: 0; HP1b chromo inh: 21%; JMJD2A Tudor: 16%; L3MBTL1 block: 4%; BAZ2B block: 89µM*; G9a inh: -5%[59 µM]

What do the screens show for `CCCC1(C(=O)OCC)NC(c2ccc(N(C)C)cc2)C2C(=O)N(c3ccc(OCC)cc3)C(=O)C21` (centres undefined)?
PI5P4Ka inh: 0; HP1b chromo inh: -26%; JMJD2A Tudor: inconclusive; L3MBTL1 block: -3%; BAZ2B block: inconclusive; G9a inh: 50µM*

Results for COc1ccc(CCC(=O)NCC(c2ccco2)N2CCc3ccccc32)cc1 (centres undefined) ?
PI5P4Ka inh: 2; HP1b chromo inh: inconclusive; JMJD2A Tudor: inconclusive; L3MBTL1 block: -11%; BAZ2B block: inconclusive; G9a inh: inconclusive

Results for COc1ccccc1NS(=O)(=O)c1cc(NC(=O)c2ccc(NC(C)=O)cc2)ccc1N1CCOCC1 ?
PI5P4Ka inh: -24; HP1b chromo inh: inconclusive; JMJD2A Tudor: inconclusive

Results for CCOC(=O)c1c(C)oc2c1c(C=NCCO)c(O)c1ccccc12 ?
PI5P4Ka inh: 15; HP1b chromo inh: -2%; JMJD2A Tudor: inconclusive; L3MBTL1 block: inconclusive; BAZ2B block: -39%; G9a inh: 50µM*

What do the screens show for `O=C1c2ccccc2-c2onc3ccc(Oc4ccccc4)c1c23`?
PI5P4Ka inh: -8; HP1b chromo inh: -27%; JMJD2A Tudor: inconclusive; L3MBTL1 block: -6%[11.4 µM]; BAZ2B block: inconclusive; G9a inh: 8.9µM*

How did Cc1oc(-c2ccccc2Cl)nc1Cn1c(SCc2cccc(F)c2)nc2cccnc21 do in these assays?
HP1b chromo inh: 25%; JMJD2A Tudor: -34%; BAZ2B block: -2%; G9a inh: 11%[59 µM]

What do the screens show for `O=C(CCCN1C(=O)c2ccccc2C1=O)NC1=NCCS1`?
PI5P4Ka inh: 0; HP1b chromo inh: 24%; JMJD2A Tudor: 32µM*; L3MBTL1 block: -8%; BAZ2B block: -8%; G9a inh: 4%[59 µM]

Results for C#CCOCCOCCOCCNc1nc(N2CCN(C(=O)Cn3cc(CCO)nn3)CC2)nc(N2CCN(C(=O)[C@H](C(C)C)n3cc(CCO)nn3)CC2)n1 ?
PI5P4Ka inh: 0; HP1b chromo inh: 11%; JMJD2A Tudor: -18%; L3MBTL1 block: 8%; BAZ2B block: inconclusive; G9a inh: 45µM*

How did CCOc1cc2[nH]c(=O)n(Cc3ccc(C(=O)N4CCN(c5ccccc5)CC4)cc3)c(=O)c2cc1OCC do in these assays?
HP1b chromo inh: 19%; JMJD2A Tudor: -30%; BAZ2B block: -29%; G9a inh: 1%[59 µM]

Results for CC(=O)Nc1nonc1-c1nnc(SCc2ccccc2F)n1C ?
HP1b chromo inh: 40%; JMJD2A Tudor: 14%; BAZ2B block: -5%; G9a inh: 2%[59 µM]

What do the screens show for `Cc1cccc(Cn2nnc3c(=O)[nH]c(C4CCN(C(=O)c5ccc(F)cc5)CC4)nc32)c1`?
HP1b chromo inh: 43%; JMJD2A Tudor: -3%; BAZ2B block: -6%; G9a inh: 4%[59 µM]

What do the screens show for `COc1ccc(Br)cc1CN1CCCCCC1`?
PI5P4Ka inh: 0; HP1b chromo inh: -24%; JMJD2A Tudor: 22µM*; L3MBTL1 block: -3%; BAZ2B block: inconclusive; G9a inh: 32µM*

How did CCOc1ccc(C(c2c(O)cc(C)n(CCOC)c2=O)N2CCN(c3ccc(F)cc3)CC2)cc1 (centres undefined) do in these assays?
HP1b chromo inh: 21%[57 µM]; JMJD2A Tudor: -18%; BAZ2B block: 3%; G9a inh: 18µM*

What do the screens show for `Cc1cc(C)cc(OC(C)C(=O)Nc2nonc2-c2ccc(Br)cc2)c1` (centres undefined)?
HP1b chromo inh: 28%; JMJD2A Tudor: -15%; BAZ2B block: -7%; G9a inh: inconclusive

Results for CCOC(=O)Cc1csc(NC(=O)CSc2nc(-c3ccccc3)c(C#N)c(=O)[nH]2)n1 ?
PI5P4Ka inh: -65*; HP1b chromo inh: 26%; JMJD2A Tudor: -13%; L3MBTL1 block: 10%; BAZ2B block: -6%; G9a inh: inconclusive

What do the screens show for `CCC(CO)Oc1cc(NCc2cccc(O)c2)c2ncn(C(C)C)c2c1` (centres undefined)?
PI5P4Ka inh: -2; HP1b chromo inh: 10%; JMJD2A Tudor: -26%; L3MBTL1 block: -3%
